About 83,000 compounds went through this panel and 20% of them were active in at least one assay; those are over-represented in the sample as a whole.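 In brief: 96-well plates, 48 h treatment, single concentration, percent growth endpoint.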 Activity calls are given as the source filed them. Rule for the calls: active = growth percent below 10; inactive = the rest.
Assays:
Test in all cases: NCI-60 one-dose screen, 48 h (100 = growth as untreated, 0 = no growth, -100 = all killed)
Conditions in all cases: 10 µM unless noted
SR leukemia = test system: SR leukemia
RPMI-8226 leukemia = test system: RPMI-8226 leukemia
OVCAR-5 ovarian = test system: OVCAR-5 ovarian
OVCAR-4 ovarian = test system: OVCAR-4 ovarian
SK-OV-3 ovarian = test system: SK-OV-3 ovarian
IGROV1 ovarian = test system: IGROV1 ovarian
OVCAR-3 ovarian = test system: OVCAR-3 ovarian
HS 578T breast = test system: HS 578T breast
NCI/ADR-RES ovarian = test system: NCI/ADR-RES ovarian
T-47D breast = test system: T-47D breast
BT-549 breast = test system: BT-549 breast
MDA-MB-435 melanoma = test system: MDA-MB-435 melanoma
SW-620 colon = test system: SW-620 colon
HCT-116 colon = test system: HCT-116 colon
HCC-2998 colon = test system: HCC-2998 colon
KM12 colon = test system: KM12 colon
MCF7 breast = test system: MCF7 breast
OVCAR-8 ovarian = test system: OVCAR-8 ovarian

Measured: growth

COc1ccc2c(c1)C/C(=C\c1cc(-c3cc(OC)c(OC)c(OC)c3)n[nH]1)C2=O
inactive: SR leukemia 57.8% | RPMI-8226 leukemia 52.8% | OVCAR-5 ovarian 97.5% | OVCAR-4 ovarian 82.2% | SK-OV-3 ovarian 102% | IGROV1 ovarian 106% | OVCAR-3 ovarian 93.6% | HS 578T breast 91.8% | NCI/ADR-RES ovarian 83.4% | T-47D breast 73.4% | BT-549 breast 85.2% | MDA-MB-435 melanoma 91.5% | SW-620 colon 91.1% | HCT-116 colon 81.9% | HCC-2998 colon 102% | KM12 colon 85%

COc1ccc2nc(-c3cc(-c4cc(OC)c(OC)c(OC)c4)n[nH]3)[nH]c2c1
inactive: SR leukemia 13.8% | OVCAR-5 ovarian 58.8% | SK-OV-3 ovarian 33.8% | IGROV1 ovarian 18.7% | SW-620 colon 21% | HCT-116 colon 12.7% | HCC-2998 colon 49.6%
active: RPMI-8226 leukemia -50.6% | OVCAR-4 ovarian -21.9% | NCI/ADR-RES ovarian -0.97% | T-47D breast -31.2% | BT-549 breast 3.56% | MDA-MB-435 melanoma -25.4% | MCF7 breast -6.38% | KM12 colon -30%

COc1ccc2nc(-c3c(-c4ccccc4)nc4ncccn34)[nH]c2c1
inactive: SR leukemia 90.3% | RPMI-8226 leukemia 88% | OVCAR-5 ovarian 97.9% | OVCAR-4 ovarian 93.2% | SK-OV-3 ovarian 109% | IGROV1 ovarian 111% | NCI/ADR-RES ovarian 108% | T-47D breast 82.1% | BT-549 breast 110% | MDA-MB-435 melanoma 104% | SW-620 colon 108% | MCF7 breast 96.6% | HCT-116 colon 97.1% | HCC-2998 colon 101% | KM12 colon 111%

COc1cc(-c2cc(-c3nc4ccc(F)cc4[nH]3)[nH]n2)cc(OC)c1OC
active: RPMI-8226 leukemia -37.3% | OVCAR-4 ovarian -2.29% | NCI/ADR-RES ovarian -6.05% | T-47D breast -21.3% | BT-549 breast 6.58% | MDA-MB-435 melanoma 5.65% | MCF7 breast 9.15%
inactive: SR leukemia 12.6% | OVCAR-5 ovarian 88.5% | SK-OV-3 ovarian 13.3% | IGROV1 ovarian 43.6% | OVCAR-3 ovarian 24% | SW-620 colon 52.1% | HCT-116 colon 31.2% | HCC-2998 colon 66.6% | KM12 colon 12.9%

CN(C)c1ccc(-c2ccc(-c3ccc(C(=N)N)c(F)c3)s2)cc1
active: SR leukemia 1.32% | RPMI-8226 leukemia -52.6% | OVCAR-8 ovarian -26.4% | OVCAR-4 ovarian -85.1% | IGROV1 ovarian -84% | OVCAR-3 ovarian -88.2% | NCI/ADR-RES ovarian -49.2% | T-47D breast -60.3% | SW-620 colon -75% | HCT-116 colon -89.3% | HCC-2998 colon -95.4% | KM12 colon -87.9%
inactive: HS 578T breast 102% | BT-549 breast 95.7%

COc1cccc(NC(=O)c2sc3nc4c(cc3c2N)C(=O)CCC4)c1
inactive: OVCAR-5 ovarian 50% | OVCAR-4 ovarian 58.9% | IGROV1 ovarian 49.2% | T-47D breast 51.9% | BT-549 breast 29.9% | SW-620 colon 23.6% | MCF7 breast 29.4% | HCT-116 colon 17.6% | HCC-2998 colon 19.9% | KM12 colon 16.6%
active: SR leukemia 3.01% | RPMI-8226 leukemia 0.464% | SK-OV-3 ovarian -2.7% | OVCAR-3 ovarian -2.17% | NCI/ADR-RES ovarian -31.2% | MDA-MB-435 melanoma -37.2%

COc1cc(-c2cc(-c3nc4ccccc4[nH]3)[nH]n2)cc(OC)c1OC
active: RPMI-8226 leukemia -24.9% | T-47D breast 6.65%
inactive: SR leukemia 11.1% | OVCAR-5 ovarian 93.9% | OVCAR-4 ovarian 44.3% | SK-OV-3 ovarian 42.4% | IGROV1 ovarian 47.4% | OVCAR-3 ovarian 33.8% | NCI/ADR-RES ovarian 36.2% | BT-549 breast 36.4% | MDA-MB-435 melanoma 19.2% | SW-620 colon 59.4% | MCF7 breast 44.2% | HCT-116 colon 38.7% | HCC-2998 colon 71.4%

O=c1c2sc3ncc(Br)cc3c2ncn1-c1cccc(Cl)c1
active: OVCAR-4 ovarian -25.9%
inactive: SR leukemia 76.6% | RPMI-8226 leukemia 75.1% | OVCAR-5 ovarian 94.6% | SK-OV-3 ovarian 67.6% | IGROV1 ovarian 83.9% | NCI/ADR-RES ovarian 80.8% | T-47D breast 61.9% | BT-549 breast 78.9% | MDA-MB-435 melanoma 75.2% | SW-620 colon 58.8% | MCF7 breast 94.2% | HCT-116 colon 27.4% | HCC-2998 colon 104% | KM12 colon 72.2%

COc1ccc(-c2nc3ncccn3c2-c2nc3ccc(Br)cc3[nH]2)cc1
inactive: SR leukemia 61.1% | RPMI-8226 leukemia 60.6% | OVCAR-5 ovarian 95.6% | OVCAR-4 ovarian 101% | SK-OV-3 ovarian 105% | IGROV1 ovarian 94% | OVCAR-3 ovarian 72.7% | NCI/ADR-RES ovarian 87.3% | T-47D breast 77.8% | BT-549 breast 90.4% | MDA-MB-435 melanoma 68.1% | SW-620 colon 93.9% | MCF7 breast 96.7% | HCT-116 colon 83% | HCC-2998 colon 97% | KM12 colon 84.5%

O=C1NC(=Nc2ccc(S(=O)(=O)Nc3nccs3)cc2)S/C1=C\c1coc2ccccc2c1=O
inactive: SR leukemia 88.9% | RPMI-8226 leukemia 101% | OVCAR-4 ovarian 102% | SK-OV-3 ovarian 91.5% | IGROV1 ovarian 98.1% | OVCAR-3 ovarian 117% | HS 578T breast 90.8% | NCI/ADR-RES ovarian 106% | T-47D breast 97.1% | BT-549 breast 106% | MDA-MB-435 melanoma 124% | SW-620 colon 99.7% | MCF7 breast 88% | HCT-116 colon 104% | HCC-2998 colon 99.1% | KM12 colon 113%

Nc1c(C(=O)Nc2cccc(Cl)c2)sc2ncc(Cl)cc12
inactive: SR leukemia 66.3% | RPMI-8226 leukemia 75% | OVCAR-8 ovarian 81.9% | SK-OV-3 ovarian 81% | IGROV1 ovarian 79.5% | OVCAR-3 ovarian 71.4% | T-47D breast 49.6% | BT-549 breast 68.8% | MDA-MB-435 melanoma 77.5% | SW-620 colon 66.6% | MCF7 breast 84% | HCT-116 colon 19.6% | HCC-2998 colon 78.2% | KM12 colon 63.3%
active: OVCAR-4 ovarian -4.92%

N#CC1=C(N)Oc2c(c(N)nn2-c2ccccc2)C1c1ccc(Cl)cc1 (stereo not drawn)
inactive: SR leukemia 95.8% | OVCAR-8 ovarian 95.4% | OVCAR-5 ovarian 102% | OVCAR-4 ovarian 105% | SK-OV-3 ovarian 81.7% | IGROV1 ovarian 84.5% | OVCAR-3 ovarian 109% | HS 578T breast 97% | NCI/ADR-RES ovarian 101% | T-47D breast 86.7% | BT-549 breast 81.5% | MDA-MB-435 melanoma 105% | SW-620 colon 98.1% | MCF7 breast 98.7% | HCT-116 colon 96.2% | HCC-2998 colon 113% | KM12 colon 104%

Fc1ccc2nc(-c3cc(-c4ccc5c(c4)OCO5)n[nH]3)[nH]c2c1
inactive: SR leukemia 10% | RPMI-8226 leukemia 10.3% | OVCAR-5 ovarian 84.3% | OVCAR-4 ovarian 57.2% | SK-OV-3 ovarian 70.3% | IGROV1 ovarian 62.3% | HS 578T breast 78.2% | NCI/ADR-RES ovarian 42.4% | T-47D breast 50.4% | BT-549 breast 27.5% | MDA-MB-435 melanoma 46.4% | SW-620 colon 37.2% | MCF7 breast 59.3% | HCT-116 colon 49.6% | HCC-2998 colon 71.9% | KM12 colon 16.1%
active: OVCAR-3 ovarian 5.87%

Nc1c(C(=O)Nc2cccc(Br)c2)sc2nc3c(cc12)C(=O)CCC3
active: SK-OV-3 ovarian 5.74% | OVCAR-3 ovarian 5.48%
inactive: SR leukemia 13.7% | RPMI-8226 leukemia 38.3% | OVCAR-5 ovarian 59.3% | OVCAR-4 ovarian 77.2% | IGROV1 ovarian 44% | NCI/ADR-RES ovarian 26.9% | T-47D breast 30% | BT-549 breast 57.8% | MCF7 breast 22.1% | HCT-116 colon 33.4% | HCC-2998 colon 38.2% | KM12 colon 18.6%

COc1ccc2c(c1)C/C(=C\c1cc(-c3ccc4c(c3)OCO4)n[nH]1)C2=O
inactive: SR leukemia 73.7% | RPMI-8226 leukemia 45.8% | OVCAR-5 ovarian 98.3% | OVCAR-4 ovarian 90.9% | SK-OV-3 ovarian 95.6% | IGROV1 ovarian 99.1% | OVCAR-3 ovarian 71.3% | HS 578T breast 99.4% | NCI/ADR-RES ovarian 109% | T-47D breast 23% | BT-549 breast 93.9% | MDA-MB-435 melanoma 93% | SW-620 colon 96.6% | MCF7 breast 34.8% | HCT-116 colon 93.3% | HCC-2998 colon 105% | KM12 colon 85.7%

CCCCC/C(=C\c1ccccc1)C1OC(C)C(C)O1 (stereo not drawn)
inactive: SR leukemia 99.4% | OVCAR-8 ovarian 96.3% | OVCAR-5 ovarian 93.7% | OVCAR-4 ovarian 108% | SK-OV-3 ovarian 96.7% | IGROV1 ovarian 112% | OVCAR-3 ovarian 101% | HS 578T breast 110% | NCI/ADR-RES ovarian 100% | T-47D breast 94.4% | BT-549 breast 95.7% | MDA-MB-435 melanoma 105% | SW-620 colon 103% | MCF7 breast 102% | HCT-116 colon 81.7% | HCC-2998 colon 102% | KM12 colon 98.8%

COc1ccc(-c2cc(/C=C/C(=O)c3ccc(OC)c(OC)c3)[nH]n2)cc1
active: SR leukemia -32.7% | RPMI-8226 leukemia -48.4% | OVCAR-3 ovarian -14.6% | NCI/ADR-RES ovarian -0.366% | BT-549 breast -34.2% | SW-620 colon -70.5% | MCF7 breast 6.07% | HCT-116 colon -40.7% | KM12 colon -79.9%
inactive: OVCAR-5 ovarian 48.5% | OVCAR-4 ovarian 32.7% | SK-OV-3 ovarian 49.3% | IGROV1 ovarian 61% | T-47D breast 22.2% | MDA-MB-435 melanoma 21.3% | HCC-2998 colon 92.7%

O=C(/C=C/c1cccc(O)c1)c1ccccc1O
inactive: SR leukemia 36% | RPMI-8226 leukemia 28% | OVCAR-8 ovarian 92.9% | SK-OV-3 ovarian 107% | IGROV1 ovarian 66.7% | OVCAR-3 ovarian 93.5% | HS 578T breast 86.9% | NCI/ADR-RES ovarian 86.6% | T-47D breast 91.2% | BT-549 breast 85.2% | MDA-MB-435 melanoma 76% | MCF7 breast 63.5% | HCT-116 colon 78.1% | HCC-2998 colon 98% | KM12 colon 72.5%

CC1(n2nnnc2N2CCCN(c3ncccc3N)CC2)CCC1
inactive: SR leukemia 79.1% | RPMI-8226 leukemia 104% | OVCAR-8 ovarian 102% | OVCAR-4 ovarian 97.2% | IGROV1 ovarian 99.7% | OVCAR-3 ovarian 106% | HS 578T breast 97.5% | NCI/ADR-RES ovarian 103% | T-47D breast 101% | BT-549 breast 99.4% | MDA-MB-435 melanoma 99.5% | SW-620 colon 104% | HCT-116 colon 84.1% | HCC-2998 colon 108% | KM12 colon 102%

O=C(O)c1cccc2c1-c1ccc(Cl)cc1C2
inactive: SR leukemia 88.2% | RPMI-8226 leukemia 102% | OVCAR-8 ovarian 107% | SK-OV-3 ovarian 117% | IGROV1 ovarian 114% | OVCAR-3 ovarian 118% | HS 578T breast 103% | NCI/ADR-RES ovarian 110% | T-47D breast 97.9% | BT-549 breast 113% | MDA-MB-435 melanoma 106% | SW-620 colon 111% | MCF7 breast 104% | HCT-116 colon 107% | HCC-2998 colon 106% | KM12 colon 108%
